High-throughput results as filed in PubChem BioAssay.
This is a sample that favours compounds with a hit; in the whole collection about 3.6% have one here.
Mm-Cpn inhibitor = blocks the Methanococcus maripaludis chaperonin Mm-Cpn. 330,000 compounds, 0.031% hits. purified Mm-Cpn ATPase, ADP Transcreener TR-FRET. Potency, µM (doses to about 76.9 µM), without a hit: top-dose activity, negative = inhibition, usual class: inhibitors; further: on the % scale 0 is the no-effect control and ±100 the full control effect; nearly all actives have a fitted effect of over 80% in size
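Inhibition of chaperonin ATP hydrolysis is measured as reduced ADP production, detected by competitive TR-FRET in which signal falls with ADP. Final enzyme 25 nM and ATP 10 uM, reacted 30 min at 37°C.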
aSyn yeast inh = rescues yeast growth from alpha-synuclein toxicity; Yeast expressing alpha-synuclein, growth rescue, BacTiter-Glo, 24 h; Potency, µM (series often up to 46.1 µM), for inactives: top-dose growth rescue (activation), actives largely listed as activators; 370,000 compounds, 0.14% hits; further: % of control where 0% means no effect; nearly all actives have a fitted effect of over 65% in size
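Rescue of yeast growth: cells expressing toxic alpha-synuclein, induced in galactose at OD600 0.02, incubated with compound 24 h at 30 C. ATP luminescence quantified growth; inhibitors of toxicity appear as activators.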
Abeta rescue = restores growth of yeast expressing A-beta42 peptide; yeast expressing A-beta42, growth rescue, OD600, 48 h; response scale: 0% DMSO, 100% iron-clioquinol control; Potency, µM (titrated, usually from 46.1 µM), hits mostly activators; 410,000 compounds, 0.063% hits; further: nearly all actives have a fitted effect of over 55% in size
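Yeast A-beta toxicity model in growth medium with pinned compounds, 48 h at 30 C; growth read as absorbance at 600 nm. Normalized to FeCl3/clioquinol equimolar mix (positive) and DMSO (negative).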
FUS suppressor = rescues growth of FUS-expressing yeast. 390,000 compounds, 0.24% hits. AID 1347120. S. cerevisiae FUS-expressing, growth rescue, OD600, 24 h. Potency, µM (series often up to 76.6 µM), usual class: activators;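 further: plate controls were DMSO vehicle for no effect and reference control for full effect; nearly all actives have a fitted effect of over 55% in size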
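Yeast expressing FUS under galactose induction, OD 0.005 in 2% galactose medium; compounds in a dilution series, 24 h at 30C. Growth rescue by absorbance at 600 nm; CP55940 positive control, DMSO negative.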
TDP43 rescue = inhibitors of TDP-43 toxicity in yeast. TDP-43 expressing yeast growth rescue, BacTiter-Glo, 24 h. 410,000 compounds, 1.8% hits. Potency, µM (titrated, usually from 46.1 µM), for inactives: top-dose growth rescue (activation), most hits filed as activators; further: % of control where 0% means no effect; nearly all actives have a fitted effect of over 50% in size
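Yeast expressing TDP-43 (pregrown in raffinose, seeded at OD600=0.02 in galactose medium) exposed to compounds 24 hr at 30 deg C. Growth read by BacTiter-Glo luminescence; rescue of toxicity appears as increased signal.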
ClpP mod = qHTS Assay for Activators of ClpP; ATP-dependent Clp protease proteolytic subunit (Bacillus subtilis (strain 168)), P80244; 340,000 compounds, 1.9% hits; Potency, µM (series often up to 57.5 µM), inactives show top-dose activity change, negative = active; AID 651965, 2013; purified B. subtilis ClpP, FRET peptide cleavage, 20 min; active means well fitted falling curve with a large enough effect; inconclusive means small, poorly fitted or top-dose-only effect; inactive means no such curve, though single readings can be large or run the other way; further: the source files actives as falling curves though it sought activators and does not explain the sign; nearly all actives have a fitted effect of over 65% in size
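Purified B. subtilis ClpP, 10 microg/mL final in Tris/HCl pH8 with KCl, BSA, glycerol and Tween-20, cleaved an Abz/nitrotyrosine-quenched decapeptide. Fluorescence (ex 320, em 430) was read at 0 and 20 min at room temperature. Delta was normalized to 5.8 microM ADEP and DMSO/no-enzyme controls.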
Starred values were filed as active, the others as inactive; i = inactive; ? = inconclusive; . = not tested or not shown; [ ] = another dose, or the depositor's remark. Unless noted, the call rests on the fitted dose curve; in most records, active means well fitted curve in the direction sought with a large enough effect; inconclusive means small, poorly fitted or top-dose-only effect, or another doubt; inactive means no such curve, though single readings can be large; an effect the other way counts as inactive or inconclusive. Potency means the concentration at half of the fitted maximal effect.

SMILES	Mm-Cpn inhibitor	aSyn yeast inh	Abeta rescue	FUS suppressor	TDP43 rescue	ClpP mod
CC(=O)Nc1cc2c3ccccc3ccc2c2ccccc12	.	-8.8%	i	.	4.1%	31.6µM*
O=C(C[n+]1ccccc1)c1cccc([N+](=O)[O-])c1	.	.	.	.	.	0.9%
O=[N+]([O-])c1ccc2c(c1)-c1ccccc1C2O (stereo not given)	.	4.8%	i	i	11.2µM*	0.2%
O=C(O)c1ccc(Nc2ccc(F)c(F)c2)c([N+](=O)[O-])c1	-2.4%	6.5%	i	i	11.2µM*	-0.3%
CC(=O)Nc1ccc(-c2cc(C(=O)O)c3c(-c4ccccc4)[nH]nc3n2)cc1	.	.	i	i	16.9%	?
COC(=O)c1[nH]c2ccc(Cl)cc2c1NC(=O)CN1CCC(C(N)=O)CC1	0.9%	-10.8%	i	i	-2.9%	-21.9%
Cc1cccc(CSCCNC(=O)COc2ccc(Cl)cc2)c1	-1.5%	9.1%	i	i	?	-0.3%
Cc1ccc(C)c(NC(=O)Cn2nc(C)c3nn(-c4ccc(Cl)cc4)c(C)c3c2=O)c1	.	.	i	i	18.8%	-3.0%
Nn1c(SCC(=O)N2c3ccccc3Sc3ccc(Cl)cc32)nnc1-c1cc(-c2ccc(F)cc2)n[nH]1	.	.	.	14.1µM*	.	.
Cc1cc(-c2ccc(S(=O)(=O)Nc3ccc(Cl)cc3C)cc2)on1	.	.	i	i	15.8µM*	-1.2%
COc1ccc(N(C(=O)c2snc(C(N)=O)c2N)C(C(=O)NCc2ccc(F)cc2)c2ccc(O)cc2)cc1 (stereo not given)	-18.8%	-1.4%	i	28.2µM*	-8.4%	.
CC1(C)Cc2c(ccc3ccccc23)C(=O)N1	0.7%	8.7%	i	i	?	?
COc1ccc2ccccc2c1C1NC(=O)c2ccccc2N1 (stereo not given)	.	?	i	.	17.4%	14.1µM*
O=C(NCC(c1ccc2c(c1)OCO2)N1CCN(c2ccccc2)CC1)c1ccccc1 (stereo not given)	.	.	i	i	19.3%	-3.2%
O=C(N1CCOCC1)N(CCN1CCOCC1)Cc1cccc2ccccc12	-0.2%	-1.8%	i	i	13.6%	-2.5%
Cc1nnc(N2C(=O)c3cccc4cccc(c34)C2=O)s1	2.2%	-5.0%	i	i	-23.2%	28.2µM*
Cc1ccc(CNC(=O)CCCn2c(=O)c3ccccc3n(Cc3ccccc3C)c2=O)cc1	.	.	i	i	16.8%	-5.1%
COc1ccccc1N(Cc1cc2cccc(C)c2[nH]c1=O)C(=O)c1cccc(Cl)c1	.	.	i	i	?	25.1µM*
O=C(O)C1CCCC1	.	-13.0%	.	.	.	-25.6%
CCOC(=O)N1CCN(C(=O)COc2ccc3c(c2)C(=O)CC2(CCN(C(C)=O)CC2)O3)CC1	-0.8%	-1.3%	i	i	-8.4%	15.8µM*
CCc1ccc(NC(=O)CCCn2nc(CC)n3c(cc4occc43)c2=O)cc1	-1.6%	9.2%	i	i	23.4%	-3.6%
CC(C)N(Cc1ccccc1)C(=O)CN1C(=O)CSc2ccc(S(=O)(=O)N3CCCC3)cc21	.	.	i	i	7.0%	-0.8%
Cc1c(-c2nc3ccccc3[nH]2)cnn1C	-2.3%	2.3%[1.84 µM]	i	i	12.3%	-2.4%
CCCCNc1oc(-c2ccc(COc3ccc(OC)cc3)o2)nc1C#N	.	.	i	i	2.7%	28.2µM*
Cc1cc(C)cc(OCC(=O)Nc2nc3c(s2)CC(C(C)(C)C)CC3)c1 (stereo not given)	.	.	i	i	-10.0%	1.5%
SMILES	Mm-Cpn inhibitor	aSyn yeast inh	Abeta rescue	FUS suppressor	TDP43 rescue	ClpP mod
COc1cc2nc(Cl)nc(NC(C)C)c2cc1OC	.	0.3%	.	.	.	-15.4%
CC(C)Cn1cc(C(=O)N2CCN(c3ccccn3)CC2)c2c3ccccc3n(C)c2c1=O	-0.4%	3.6%	i	i	-4.3%	15.8µM*
COc1cccc(-c2nc(C(N)=O)c3c(n2)n(-c2ccc4c(c2)OCO4)c(=O)n3C)c1OC	.	5.5%	i	i	14.4%	0.5%
Cc1cc(NCc2ccc(Cl)cc2)n2cnnc2n1	.	.	i	i	2.1%	-4.3%
Nc1cc(C(=O)O)ccc1Nc1ccccc1	-9.0%	24.7%	i	i	?	10µM*
c1ccc(CCCc2nc(-c3cccnc3)no2)cc1	1.0%	2.9%	i	i	8.91µM*	.
CCOc1cccc2sc(N3CCN(C(=O)c4ccc5ncsc5c4)CC3)nc12	-0.7%	15.6%	?	i	11.8%	22.4µM*
CC(C)Oc1ccc(CNC(=O)C2CCN(c3nc4ccccc4nc3C(F)(F)F)CC2)cc1	.	.	i	i	1.2%	22.8%
COc1ccc(-n2c(SCC(=O)N3CCCCC3)nc(O)cc2=O)cc1	0.1%	2.8%	i	31.6µM*	-3.1%	0.9%
C#CCn1c(=NC(=O)c2ccc(S(=O)(=O)N3CCc4ccccc4C3)cc2)sc2cc(S(N)(=O)=O)ccc21	?	-4.0%	i	?	-7.5%	28.2µM*
O=C(OCc1cn(Cc2c(F)cccc2F)nn1)N1CCOCC1	.	.	.	i	.	.
CCOCCCNC(=O)c1c(NC(=O)c2nc(SCC)ncc2Cl)sc2c1CCCC2	.	-3.5%	.	.	.	0.4%
Cc1c(NC(=O)COC(=O)c2ccccc2Cl)c(=O)n(-c2ccccc2)n1C	-0.9%	2.5%	i	i	?	.
O=C(Nc1ccc2c(c1)C(=O)N(CC1CCCO1)C2=O)c1ccccc1Br (stereo not given)	0.4%	-1.8%	i	i	-12.8%	22.4µM*
Cc1sc2nc3c4ccccc4c(NCc4ccco4)nn3c(=O)c2c1C	-3.7%	4.8%	i	i	0.0%	25.1µM*
CCOC(=O)C(C(=O)OCC)C(c1ccccc1)N1CCN(c2ccccc2)CC1 (stereo not given)	.	11.0%	i	i	12.6µM*	.
Cc1c(C(=O)N2CCN(S(=O)(=O)c3cc(F)ccc3F)CC2)oc2ccccc12	-9.7%	8.5%	i	i	14.1µM*	-3.5%
c1ccc(-c2noc(-c3ccccc3-c3ccccc3)n2)cc1	0.1%	-6.1%	i	i	5.3%	-14.7%
Cc1ccc(N2C(=O)c3ccccc3C2Nc2ccccc2)nc1 (stereo not given)	-1.1%	-5.4%	i	i	15.7%	-0.5%
Cc1ccc2nnc(Cl)n2n1	1.5%	-12.8%	i	?	-11.1%	?
CCn1cc(C(=O)NCc2ccccc2)c(=O)c2cc(F)c(N3CCN(C(=O)c4ccco4)CC3)cc21	0.3%	?	i	i	29.4%	14.1µM*
CC(C)N(C(=O)Cn1cc(S(=O)(=O)Cc2ccc(Cl)cc2)c2ccccc21)C(C)C	.	.	i	i	16.2%	-0.3%
